Compound activity (PubChem)
Shown is part of a subset that was picked to be rich in hits.
CHX counter-1: affects cycloheximide protein synthesis inhibition readout, counter-screen; cell reporter, cycloheximide protein synthesis inhibition counterscreen; max response, %; hit rate 12% among 300,000; AID 2314; in the data active = max response mostly above about 13%, no sharp cut-off; inactive = mostly below about 14%; note: read at 38.3 µM for the half of the compounds with a filed dose; 0% is about no effect
RE007 growth inh: less growth of the S. pombe RE007 Vpr strain; S. pombe RE007 Vpr strain, BacTiter-Glo ATP luminescence, 24 h; Potency, µM (series often up to 92.2 µM), without a hit: top-dose activity change, negative = less growth, actives largely listed as inhibitors; hit rate 0.21% among 360,000; AID 651644; active = well fitted falling curve with a large enough effect; inconclusive = small, poorly fitted or top-dose-only effect; inactive = no such curve, though single readings can be large or run the other way; note: potency is the fitted concentration of half-maximal effect; % is set by controls: 0 for no effect and ±100 for the full control effect; nearly all actives have a fitted effect of over 50% in size
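Fission yeast RE007 carrying one integrated HIV-1 vpr copy, seeded at OD 0.01 in PMG+AL medium with 23 nL pinned compound. Grown 24 h at 30 degrees; viability read by BacTiter-Glo luminescence after 5 min.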
TbPYK inhibitor: blocks Trypanosoma brucei pyruvate kinase | AID 624173 | hit rate 0.12% among 410,000 | Q57TT1 | Potency, µM (top dose mostly 76.8 µM), for the others: top-dose activity, negative = inhibition, actives largely listed as inhibitors | TbPYK enzyme, Kinase-Glo Plus ATP luminescence, 45 min; note: potency is the fitted concentration of half-maximal effect; % is set by controls: 0 for no effect and ±100 for the full control effect; nearly all actives have a fitted effect of over 50% in size
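T. brucei PYK with substrate was exposed to pin-transferred compounds across a concentration series, then started with 130 uM ADP (final). After 45 min at room temperature, Kinase-Glo Plus luminescence was read, normalized and curve-fitted.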
LmPK inh: inhibitors of Leishmania mexicana pyruvate kinase. purified LmPK, Kinase-Glo ATP luminescence, 1 h. Potency, µM (top dose mostly 57.5 µM), inactives show at the highest dose activity change, negative = inhibition, most hits filed as inhibitors. hit rate 0.37% among 290,000. AID 1721; note: potency is the fitted concentration of half-maximal effect; % is set by controls: 0 for no effect and ±100 for the full control effect
Target sequence (Q27686 whole entry, looked up): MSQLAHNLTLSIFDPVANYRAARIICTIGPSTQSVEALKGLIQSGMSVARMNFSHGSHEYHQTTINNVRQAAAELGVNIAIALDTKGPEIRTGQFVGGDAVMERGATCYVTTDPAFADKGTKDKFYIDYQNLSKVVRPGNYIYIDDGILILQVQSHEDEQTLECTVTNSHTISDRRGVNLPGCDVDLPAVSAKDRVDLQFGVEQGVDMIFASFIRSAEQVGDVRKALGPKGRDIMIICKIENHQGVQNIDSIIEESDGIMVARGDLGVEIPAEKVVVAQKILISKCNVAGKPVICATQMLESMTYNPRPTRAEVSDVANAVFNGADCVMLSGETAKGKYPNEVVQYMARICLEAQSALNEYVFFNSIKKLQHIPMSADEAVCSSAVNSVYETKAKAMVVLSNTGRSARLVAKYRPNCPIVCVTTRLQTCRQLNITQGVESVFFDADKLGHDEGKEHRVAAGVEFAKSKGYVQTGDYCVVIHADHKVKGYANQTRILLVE
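Purified LmPK (0.1 nM) converted ADP (0.1 mM) to ATP with PEP (0.5 mM) in imidazole buffer pH 7.2 with KCl and MgCl2, 1 h at room temperature. ATP was read by Kinase-Glo luminescence; data normalized to uninhibited and no-enzyme controls.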
Giardia FBPA inh-1: inhibitors of Giardia lamblia fructose-1,6-bisphosphate aldolase. A8B2U2. purified Giardia FBPA. Potency, µM (series often up to 59.6 µM), without a hit: top-dose activity, negative = inhibition, most hits filed as inhibitors. hit rate 0.71% among 290,000; note: potency is the fitted concentration of half-maximal effect; % is set by controls: 0 for no effect and ±100 for the full control effect; nearly all actives have a fitted effect of over 55% in size
Target sequence (A8B2U2 whole entry, looked up): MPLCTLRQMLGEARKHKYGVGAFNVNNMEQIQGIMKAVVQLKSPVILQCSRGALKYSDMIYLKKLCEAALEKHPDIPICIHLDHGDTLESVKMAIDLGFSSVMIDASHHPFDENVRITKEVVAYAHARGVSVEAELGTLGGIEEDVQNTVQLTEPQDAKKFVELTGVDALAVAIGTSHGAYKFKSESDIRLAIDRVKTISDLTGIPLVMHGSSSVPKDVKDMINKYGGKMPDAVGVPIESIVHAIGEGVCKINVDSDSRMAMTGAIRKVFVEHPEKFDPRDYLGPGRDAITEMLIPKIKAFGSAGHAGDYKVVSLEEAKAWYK
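Giardia FBPA (40 nM reagent) was preincubated 10 min at RT with compound (up to 57.5 uM final), then substrate plus GAPDH/TPI/NAD/arsenate coupling system with diaphorase/resazurin was added; resorufin fluorescence (525/598 nm) was read after 20 min.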
Shiga toxin inh: blocks Shiga toxin action in Vero cells. Vero cells, Shiga toxin protein synthesis inhibition reporter. inhibition, % at 38.7 µM. hit rate 9.2% among 290,000. AID 2315; in the data active = inhibition mostly above about 28%, no sharp cut-off; inactive = mostly below about 43%; note: 0% is about no effect
CHX counter-2: affects protein synthesis reporter in cycloheximide counter-screen. shares compounds with Shiga toxin inh. Cycloheximide counterscreen, protein synthesis reporter, Shiga toxin assay. AID 2318. Potency, µM (top dose mostly 38.3 µM), inactives show top-dose activity (activation), hits mostly activators. hit rate 3% among 510; calls by dose curve; note: potency is the fitted concentration of half-maximal effect; 0% is about no effect
Giardia growth: inhibitors of Giardia lamblia growth; shares compounds with Giardia FBPA inh-1; AID 2785; Potency, µM (doses to about 57.5 µM), inactives show at the top dose activity change, negative = inhibition, hits mostly inhibitors; Giardia lamblia trophozoite growth inhibition; hit rate 5% among 1,500;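 note: potency is the fitted concentration of half-maximal effect; trophozoites exposed to compound for 48 h at 37 °C; % is set by controls: 0 for no effect and ±100 for the full control effect; nearly all actives have a fitted effect of over 70% in size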
Mammalian tox: mammalian cytotoxicity of Giardia aldolase inhibitor hits; shares compounds with Giardia FBPA inh-1; mammalian cell viability counter-screen, qHTS; Potency, µM (titrated, usually from 57.5 µM), inactives show at the top dose viability change, negative = toxicity, usual class: inhibitors; hit rate 4% among 1,500; AID 2786;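 note: Chinese hamster ovary cells used as mammalian cytotoxicity surrogate; viability measured as cellular ATP by luminescence; potency is the fitted concentration of half-maximal effect; compound exposure lasted 48 h before reading; % is set by controls: 0 for no effect and ±100 for the full control effect; nearly all actives have a fitted effect of over 60% in size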
Giardia FBPA inh-2: confirmation of Giardia fructose-bisphosphate aldolase inhibitors | hit rate 5% among 1,500 | AID 2787 | shares compounds with Giardia FBPA inh-1 | Potency, µM (doses to about 57.5 µM), without a hit: top-dose activity change, negative = inhibition, usual class: inhibitors | purified Giardia aldolase enzyme activity, qHTS; note: potency is the fitted concentration of half-maximal effect; % is set by controls: 0 for no effect and ±100 for the full control effect; nearly all actives have a fitted effect of over 45% in size
Rabbit aldolase: rabbit FBP aldolase inhibition by Giardia aldolase hits | Rabbit muscle FBPA enzyme inhibition, selectivity counter-screen | AID 2794 | Potency, µM (series often up to 57.5 µM), for the others: at the highest dose activity, negative = inhibition, usual class: inhibitors | hit rate 4% among 1,500 | shares compounds with Giardia FBPA inh-1; note: potency is the fitted concentration of half-maximal effect; % is set by controls: 0 for no effect and ±100 for the full control effect; nearly all actives have a fitted effect of over 60% in size
GAPDH counter: GAPDH inhibition flagged for Giardia aldolase hits; hit rate 6% among 1,500; shares compounds with Giardia FBPA inh-1; GAPDH coupling enzyme counterscreen, biochemical, qHTS; Potency, µM (titrated, usually from 57.5 µM), inactives show at the top dose activity change, negative = inhibition, usual class: inhibitors; note: potency is the fitted concentration of half-maximal effect; % is set by controls: 0 for no effect and ±100 for the full control effect; nearly all actives have a fitted effect of over 55% in size
An asterisk follows results filed as active; ! = a repeat was not active; [ ] = another dose, or the depositor's remark. Unless noted, calls come from the whole dose curve; as a rule, active = well fitted curve in the direction sought with a large enough effect; inconclusive = small, poorly fitted or top-dose-only effect, or another doubt; inactive = no such curve, though single readings can be large; an effect the other way counts as inactive or inconclusive.

For Cc1cc(C)cc(NC(=O)C(OC(=O)c2ccc([N+](=O)[O-])o2)c2ccccc2)c1 (stereo not given) the results were CHX counter-1 -2, RE007 growth inh -6%, TbPYK inhibitor -4%, LmPK inh -3%, Giardia FBPA inh-1 -27%, Shiga toxin inh 30* and CHX counter-2 1%.
Cc1ccc(OCC(O)C(C)NC(C)C)c2c1CCC2 (stereo not given) was read as Giardia FBPA inh-1 -4%.
Screening O=C1NC(=O)C(c2ccccc2[N+](=O)[O-])=C1Nc1ccc(O)c(Cl)c1 returned CHX counter-1 8, RE007 growth inh 1%[18.4 µM], TbPYK inhibitor -10%, LmPK inh 1%, Giardia FBPA inh-1 25µM*!, Shiga toxin inh 10, Giardia growth -16%, Mammalian tox -4%, Giardia FBPA inh-2 inconclusive, Rabbit aldolase inconclusive and GAPDH counter -19%.
Screening CCn1c(O)c(C2=NCCCC2)c2ccccc21 returned CHX counter-1 -1, RE007 growth inh -28%, TbPYK inhibitor 3%, LmPK inh -5%, Giardia FBPA inh-1 -3%, Shiga toxin inh 125* and CHX counter-2 2%.
CCNc1ncc2nc(-c3cc(F)cc(F)c3)c(=O)n(C)c2n1 was read as Giardia FBPA inh-1 1%.
Screening Cc1ccc(-c2cc(C(=O)Nc3cc(C)on3)no2)cc1 returned CHX counter-1 -2, RE007 growth inh 2%, TbPYK inhibitor 4%, LmPK inh 9%, Giardia FBPA inh-1 2% and Shiga toxin inh 26.
`CC(C)(C)c1ccc(-c2ccc3c(c2)S(=O)(=O)c2ccccc2C3=O)cc1` gave RE007 growth inh 0% and TbPYK inhibitor 3%.
Cc1cccc(C(=O)Nc2scc(CC(C)C)c2C(=O)O)c1 was read as CHX counter-1 -4, RE007 growth inh 4%, TbPYK inhibitor -4%, LmPK inh 0%, Giardia FBPA inh-1 -16%, Shiga toxin inh 40* and CHX counter-2 1%.
Nc1nc(-c2nn(Cc3ccccc3F)c3ncccc23)ncc1C1CC1 was read as CHX counter-1 2, Giardia FBPA inh-1 12%, Shiga toxin inh 28* and CHX counter-2 3%.
CCOC(=O)N1CCN(Cc2nc(-c3cccc(C)c3)no2)CC1 was read as CHX counter-1 12, RE007 growth inh -11%, TbPYK inhibitor 1%, LmPK inh -2%, Giardia FBPA inh-1 3% and Shiga toxin inh 14.
Screening O=C(O)Cc1ccc2oc(-c3ccccn3)nc2c1 returned CHX counter-1 13, RE007 growth inh -4%, TbPYK inhibitor -1%, LmPK inh -6%, Giardia FBPA inh-1 -7%, Shiga toxin inh 38* and CHX counter-2 inconclusive.
Screening CCCOc1ccc(C(=O)Nc2cc3nn(-c4ccc(CC)cc4)nc3cc2C)cc1 returned TbPYK inhibitor -1%.
Screening CCCCn1c(C)cc2c(c1=O)[C@H]1O[C@](CCCC)(Cc3c1ccc1ccccc31)O2 returned CHX counter-1 -2, LmPK inh -8%[11.5 µM], Giardia FBPA inh-1 1%[12.9 µM] and Shiga toxin inh inactive.
For CCc1nnc(NC(=O)CN2CCN(Cc3cccc(OC)c3)CC2)s1 the results were CHX counter-1 -3, RE007 growth inh -1%, TbPYK inhibitor 0%, LmPK inh -7%, Giardia FBPA inh-1 3.2µM*, Shiga toxin inh -18, Giardia growth inconclusive, Mammalian tox 7%, Giardia FBPA inh-2 12%, Rabbit aldolase 9% and GAPDH counter 20%.
COc1ccc2oc(=O)cc(CN3CCN(C(=O)c4ccccc4)CC3)c2c1 was read as TbPYK inhibitor -6%.
For CCn1nnc(NC(=O)c2cccnc2)n1 the results were CHX counter-1 -1, RE007 growth inh -13%, TbPYK inhibitor 5%, LmPK inh -1%, Giardia FBPA inh-1 -2% and Shiga toxin inh 5.
Screening CN(CCC#N)C(=S)NC(=O)c1ccc(S(=O)(=O)N2CCOCC2)cc1 returned CHX counter-1 0, RE007 growth inh -9%, TbPYK inhibitor -13%, LmPK inh 3%, Giardia FBPA inh-1 16µM*, Shiga toxin inh -9, Giardia growth 8%, Mammalian tox -1%, Giardia FBPA inh-2 6%, Rabbit aldolase 9% and GAPDH counter 15%.
Screening CN1C(=O)NC(=O)/C(=C/c2ccc([N+](=O)[O-])o2)C1=O returned CHX counter-1 -2, RE007 growth inh -28%, TbPYK inhibitor inconclusive, LmPK inh -28%, Giardia FBPA inh-1 18µM*, Shiga toxin inh 3, Giardia growth inconclusive, Mammalian tox -2%, Giardia FBPA inh-2 inconclusive, Rabbit aldolase inconclusive and GAPDH counter inconclusive.
For COc1ccc(-c2nc(NC(=O)CSc3nnc4ccccn34)ns2)cc1 the results were CHX counter-1 2, RE007 growth inh 2%, TbPYK inhibitor -5%, LmPK inh -1%, Giardia FBPA inh-1 -5%, Shiga toxin inh 44* and CHX counter-2 inconclusive.
Screening Cc1c(Br)c(=O)oc2c(Br)c(O)c(O)cc12 returned CHX counter-1 -4, RE007 growth inh -10%, TbPYK inhibitor -4%, LmPK inh 4%, Giardia FBPA inh-1 inconclusive, Shiga toxin inh -11, Giardia growth -5%[38.3 µM], Mammalian tox -20%, Giardia FBPA inh-2 inconclusive, Rabbit aldolase inconclusive and GAPDH counter -5%.
